About 2,200 (0.61%) of roughly 360,000 compounds were called active. For the sample, actives were picked, then their nearest neighbours and some compounds at random. Values without a mark were called inactive.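 How the source made its calls: active means inhibition above a per-plate cutoff, the plate's mean sample inhibition plus 3 SD (cut at about 24% in these data); inactive means the rest.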
Test: nonselective inhibitors of ATP calcium response in CHO-K1, primary screen, counter-screen for M1 antagonist project, cell-based, Fluo-8 calcium fluorescence, full deck, 1536-well (AID 602250);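 further: 0% = DMSO plus EC80 ATP and 100% = DMSO alone without ATP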
Details: CHO-K1 parental, ATP-induced calcium, Fluo-8 fluorescence; at 3 µM; hits give high values
In the case of CC1=CC2=NC(=O)CC(C)(C(=O)N(CC(=O)NC(C)(C)C)Cc3ccccc3)N2C=C1 (stereo not given), the inhibition is reported as -17.9%.
Cc1ccc(OS(=O)(=O)c2ccc(-c3csc(C)n3)s2)c(C)c1 showed an inhibition of -12%.
COc1cc(C(=O)NCc2ccc3c(c2)cc(C)n3C)cc(OC)c1OC showed an inhibition of 19.1%.
Molecule Oc1cc2c(cc1O)CN(C(=S)NCCc1ccc(Cl)cc1)CCC2 has an inhibition of 1.38%.
Cc1ccc(Cn2nnc3c(=O)[nH]c(C4CCN(S(=O)(=O)/C=C/c5ccccc5)CC4)nc32)cc1 showed an inhibition of -19.1%.
Molecule O=C(c1ccccc1F)N(Cc1ccccc1)Cc1ccccc1 has an inhibition of -7.64%.
For CCc1ccccc1NC(=O)c1ccc2c(c1)CCN2S(C)(=O)=O, the inhibition was 4.89%.
In the case of CCc1cc(C(c2ccccc2OC)N2CCOCC2)c(NC(=O)c2ccccc2)s1 (stereo not given), the inhibition is reported as 24.8% (active).
O=C(NCCN1CCOCC1)[C@H](Cc1ccccc1)N1C(=O)c2ccccc2C1=O showed an inhibition of -4.92%.
CCOC(=O)N/N=C1\CC(C)S(=O)(=O)c2ccc(Cl)cc21 (stereo not given) gave an inhibition of -8.64%.
With CCOC1CCCCC1NS(=O)(=O)c1ccc(Cl)cc1 (stereo not given) the inhibition was 38.7% (active).
In the case of COc1ccc(C(=O)N2CCCC(C(=O)c3ccccc3OC)C2)cc1OC (stereo not given), the inhibition is reported as 36.9% (active).
In the case of COc1cc(Cl)ccc1OCc1cc(C(=O)N2CC[C@@H]3CCCC[C@H]3C2)no1, the inhibition is reported as 30.9% (active).
For CC(C)C(NC(=O)c1c(F)cccc1F)C(=O)NNC(=O)c1ccccc1 (stereo not given), the inhibition was -6.47%.
In the case of Cc1ccc([C@H]2N[C@]3(CCCN(CC4CCCCC4)C3=O)[C@H]3C(=O)N(Cc4ccccc4)C(=O)[C@@H]23)cc1, the inhibition is reported as -0.53%.
With CCCc1cc(=O)[nH]c(SCC(=O)Nc2sc3c(c2C#N)CCCC3)n1 the inhibition was 5.46%.
For Cc1oc2c(F)c(F)c(F)c(F)c2c1S(=O)(=O)Nc1cccc(C(F)(F)F)c1, the inhibition was 27.9% (active).
Work on Cc1cccn2c(=O)c(/C=C(\C#N)S(=O)(=O)c3ccc(Cl)cc3)c(N3CCC(C(N)=O)CC3)nc12 yielded an inhibition of -14.1%.
CN(C)C(CNC(=O)c1cc2ccccc2o1)c1ccccc1 (stereo not given) showed an inhibition of -1.56%.
CC1=C(C(=O)NC2CC(C)(C)Cc3c2cnn3-c2ccc(C)cc2)OCCO1 (stereo not given) gave an inhibition of -1.6%.
With Nc1ccccc1C(=O)NC1CCCCNC1=O (stereo not given) the inhibition was -4.31%.
For O=c1[nH]c(=O)n(Cc2ccco2)c2c1C(C(F)(F)F)(C(F)(F)F)N=C(c1ccco1)N2, the inhibition was 30.1% (active).
Molecule CCCCC(=O)N1CC2(C)CN(C(=O)CCCC)CC(C)(C1)C2=O has an inhibition of -5.12%.
With CC(=O)Nc1cccc(NC(=O)c2c(-c3ccccc3)noc2C)c1 the inhibition was 26.9% (active).
Work on NC(=O)c1ncn([C@@H]2O[C@H](CN=C3NS(=O)(=O)c4ccccc43)[C@@H](O)[C@H]2O)n1 yielded an inhibition of -7.18%.
In the case of CCOC(=O)COc1cc(OCC(=O)OCC)c2c(=O)cc(-c3ccccc3)oc2c1, the inhibition is reported as -13.4%.
CN(C)S(=O)(=O)c1cccc(NC(=O)COC(=O)C2(c3ccccc3F)CCCC2)c1 gave an inhibition of 0.69%.
CCC1Oc2ccc(Cl)cc2N(CC(=O)O)C1=O (stereo not given) gave an inhibition of -18.5%.
Work on Cc1cc(=O)n2nc(N3CCCC(C(=O)NCc4ccc(Cl)cc4)C3)sc2n1 (stereo not given) yielded an inhibition of -0.44%.
In the case of Cc1ccc(S(=O)(=O)N2CCC(=O)N([C@H](COCc3ccccc3)C(C)C)CC2)cc1, the inhibition is reported as 41.5% (active).
Molecule CCn1c(=S)[nH]c2cc(S(=O)(=O)N3CCOCC3)ccc21 has an inhibition of -3.41%.
Work on COc1ccccc1C(=O)NC(CCSC)C(=O)N1CCN(C/C=C/c2ccccc2)CC1 (stereo not given) yielded an inhibition of -0.28%.
O=C(COC(=O)C1(c2ccc(F)cc2)CCCC1)N1CCNC1=O gave an inhibition of -20.1%.
With COC(=O)Cc1ccc(NC(=S)NCc2ccco2)cc1 the inhibition was 2.26%.
In the case of O=C1OC(Cc2ccccc2)C(c2ccccc2)C1=O (stereo not given), the inhibition is reported as -2.69%.
For O=C(O)CCCCc1nc2ccccc2s1, the inhibition was 33.5% (active).
In the case of COc1cc2ccc(C(C)=O)c(O)c2cc1OC, the inhibition is reported as -2.14%.
COc1ccc(OC)c(Nc2nc3ccccc3n3cnnc23)c1 showed an inhibition of -12.2%.
O=C(Nc1c(C(=O)N2CCCCC2)cnn1-c1ccccc1)c1ccco1 showed an inhibition of -0.49%.
Work on CCN1CCN(C2CCCCC2NS(=O)(=O)c2ccc(Cl)cc2)CC1 (stereo not given) yielded an inhibition of -7.77%.
Molecule COc1cc(CNc2ncn[nH]2)ccc1OCc1ccccc1C has an inhibition of -1.69%.
For CCSc1nsc(NC(=O)Nc2cccc(C(C)=O)c2)n1, the inhibition was 30.8% (active).
In the case of CCCN(C(=O)CSc1nnnn1C)c1c(N)n(Cc2ccccc2)c(=O)[nH]c1=O, the inhibition is reported as 4.6%.
For CCSc1nc(C)c(CCOc2cccc(C)c2)c(=O)[nH]1, the inhibition was 11.1%.
In the case of N/C(=N\OC(=O)/C=C/c1ccccc1)c1ccc(Br)cc1, the inhibition is reported as 24.5% (active).
Cc1noc(C)c1S(=O)(=O)Nc1cc(C(F)(F)F)ccc1N1CCOCC1 showed an inhibition of 3.45%.
O=S(=O)(NC1CCCCC1N1CCC(O)CC1)c1ccc(Cl)cc1 (stereo not given) showed an inhibition of -4.04%.
Work on Cc1cc(=O)n2nc(N3CCCC(C(=O)NCc4cccc(Cl)c4)C3)sc2n1 (stereo not given) yielded an inhibition of -13.5%.
Molecule O=C(NCc1ccccc1)[C@@H]1CSC2c3ccccc3C(=O)N21 (stereo not given in full) has an inhibition of -4.7%.
With CCCc1nc2ccccc2c(C(=O)OCc2nnc(-c3cc(OC)c(OC)c(OC)c3)o2)c1CC the inhibition was 1.5%.
Work on COc1ccc(-c2cc(C(=O)N(C)CC(=O)Nc3ccccc3Cl)c3ccccc3n2)cc1OC yielded an inhibition of 7.04%.
In the case of CNS(=O)(=O)c1ccc2c(c1)[nH]c(=S)n2C, the inhibition is reported as 35.9% (active).
In the case of Cn1nccc1C(=O)NC1CCCc2c1cnn2-c1ccc(F)cc1F (stereo not given), the inhibition is reported as 28.7% (active).
CCCN(CC1COc2ccccc2O1)C(=S)Nc1ccc(C)cc1 (stereo not given) showed an inhibition of -5.53%.
COc1cc(C(=O)NCc2cc3cc(Cl)ccc3n2C)cc(OC)c1OC showed an inhibition of -7.3%.
Cc1cc(NC(=O)Nc2c[nH]c(=O)[nH]c2=O)ccc1Br gave an inhibition of -4.71%.
With COc1ccccc1-n1c(C)nc2cc(C(=O)NCc3ccc4c(c3)OCO4)ccc21 the inhibition was -1.86%.
With Cc1cc(=O)n2nc(N3CCCC(C(=O)N4CCN(C)CC4)C3)sc2n1 (stereo not given) the inhibition was 26.5% (active).
O[C@H]1C[C@H](c2ccc(Cl)cc2)N(Cc2cccs2)C[C@@H]1n1cc(C2CC2)nn1 showed an inhibition of -27.1%.
CC1(C)CC(=O)c2cnc3nc4ccccc4n3c2C1 gave an inhibition of -11.2%.
CC1(C)CC(=O)C2=C(C1)N=C1SCCC(=O)N1C2c1ccc(C(F)(F)F)cc1 (stereo not given) gave an inhibition of -16.7%.
Work on COc1ccc(C(C#N)Nc2ccccc2C)cc1 (stereo not given) yielded an inhibition of -8.31%.
For c1ccc(C(=NNc2nc3ccccc3s2)c2ccccn2)cc1, the inhibition was 35.5% (active).
For CCOc1ccc(C(=O)NCC(=O)N2CCN(c3ccc(C(F)(F)F)cn3)CC2)cc1, the inhibition was 31.8% (active).
With O=C(NC1(C(F)(F)F)N=C2SCCN2C1=O)c1ccco1 (stereo not given) the inhibition was 23.7% (active).
Work on Cc1ccc(S(=O)(=O)c2c[nH]c3ccc(Cl)cc3c2=O)cc1 yielded an inhibition of 0.53%.
O=C1NC[C@@H](Cc2ccc(O)cc2)N(CCc2cccc(F)c2)C1=O showed an inhibition of -5%.
With CCCCC(=O)NNC(=S)NC(=O)C(c1ccccc1)c1ccccc1 the inhibition was 61.1% (active).
N/C(=N\OC(=O)N1c2ccccc2Sc2ccccc21)c1ccc(Br)cc1 gave an inhibition of -4.6%.
CCN(CC(=O)Nc1ccc2c(c1)OCO2)S(=O)(=O)c1ccccc1 gave an inhibition of -6.57%.
For O=C(Cc1ccc(Cl)cc1)NC(=S)Nc1ccccc1O, the inhibition was 31.4% (active).
In the case of Cc1cc(OC(C)C(=O)Nc2ccc(S(=O)(=O)Nc3onc(C)c3C)cc2)cc(C)c1Cl (stereo not given), the inhibition is reported as 8.91%.
Molecule CCOC(=O)c1cc2occc2n1CC(=O)NC1CCC(C)CC1 (stereo not given) has an inhibition of -7.77%.
In the case of O=C(N[C@H]1C/C=C\C(c2ccc(F)cc2)N(Cc2ccccc2)C(=O)C1)OCC1c2ccccc2-c2ccccc21 (stereo not given in full), the inhibition is reported as -13%.
With CN(Cc1cccnc1)C(=O)c1cc(COc2ccc3ncccc3c2)on1 the inhibition was 37.4% (active).
O=C1C=CN2CCCC2CC1 (stereo not given) gave an inhibition of -0.95%.
With COc1ccc(COCCN2CCN(S(=O)(=O)c3ccccc3)CCC2=O)cc1 the inhibition was -8.23%.
CC(C)n1cnc2c(NCc3ccccc3)cc(OCC3CCN(C)CC3)cc21 showed an inhibition of -18.6%.
For COCC(C)NC(=O)c1ccc(-n2nc(C(F)(F)F)cc2-c2cccs2)cc1 (stereo not given), the inhibition was -4.35%.
COc1ccc(N2CCN(C(=S)Nc3ccc(S(N)(=O)=O)cc3)CC2)cc1 gave an inhibition of -21.9%.
Nc1cccc(S(=O)(=O)Nc2ccc(SC(F)F)cc2)c1 gave an inhibition of 12.1%.
Work on CCc1c(SCCC(=O)O)nc2ccccc2c1C yielded an inhibition of -13.8%.
For COc1ccc(Nc2oc(-c3ccccc3Cl)nc2C#N)cc1, the inhibition was -14.3%.
For CN1CCc2c(sc3c2c(NCc2ccco2)nc2nnnn23)C1, the inhibition was -19.9%.
O=C(O)CCn1c(SCc2cc(=O)n3ccccc3n2)nc2ccsc2c1=O gave an inhibition of -10.2%.
With Cc1ccccc1N(C(=O)Cc1cccs1)C(C(=O)NC1CCCCC1)c1cn(C)nc1C (stereo not given) the inhibition was -4.07%.
With CCOC(=O)C1(CCOC)CCN(Cc2cc3ccccc3s2)CC1 the inhibition was -9.7%.
In the case of Cc1cccc(S(=O)(=O)N(C)C[C@@H]2OCc3cnnn3CCCC(=O)N([C@H](C)CO)C[C@@H]2C)c1, the inhibition is reported as 1.2%.
For O=C1C(C=NCC2CCCO2)=C(O)c2ccccc21 (stereo not given), the inhibition was -5.68%.
O=C(Nc1ccc(Cl)cc1)c1csc([C@H]2C[C@H](O)[C@@H](CO)O2)n1 gave an inhibition of 20.1%.
For Cc1ccc(S(=O)(=O)N(Cc2ccc(Cl)cc2)c2ccccc2C(=O)NCc2cccnc2)cc1, the inhibition was 22.6%.
For O=C(Cc1cccs1)Nc1ccc([N+](=O)[O-])cc1, the inhibition was 23.9% (active).
COc1ccc(C)c(Cn2c(-c3nonc3N)nc3ccccc32)c1 showed an inhibition of -35.1%.
With COc1cccc(N2CCN(C(=O)C3CCCN(S(=O)(=O)c4cnc[nH]4)C3)CC2)c1 (stereo not given) the inhibition was 2.59%.
In the case of COc1ccc(-c2nn(C)c(=O)c3ccccc23)cc1CNC(=O)C1CCCCC1, the inhibition is reported as 3.7%.
